According to PubChem BioAssay (NCI):
Several values for one entry are separate records, joined by “and”; a condition that tells them apart may be missing. Equal values may be shown once. This is part of a sample that, as a whole, favours compounds with a hit. Of some 79,000 tested, about 15% had one in any assay. Unmarked numbers belong to inactive results. Activity calls are given as the source filed them. Rule as the data show it: active = growth inhibition above about 70%; inactive = the rest.

Experiment: NCI Yeast Anticancer Drug Screen. Data for the bub3 strain (AID 167)
Settings: S. cerevisiae bub3 mutant strain, hits give high values
Method: Growth inhibition of yeast strains with defined genetic alterations is measured as a screen for potential anti-cancer activity. Selected strains with alterations in DNA damage repair or cell cycle control were exposed to compounds and growth inhibition was measured relative to vehicle treated controls. The strain used in this assay is bub3

[1] = at 5.0 µM (retest, dose inferred, filed as 0.5)
[2] = at 50.0 µM (retest, dose inferred, filed as 5.0)

With `N#Cc1c2ccccc2nc2ccccc12` the growth inhibition [1] was 5%, the growth inhibition [2] was 12% and the growth inhibition (at 50.0 µM) was 28.4%.
Molecule `O=C(C[P+](c1ccccc1)(c1ccccc1)c1ccccc1)c1ccccc1` has a growth inhibition [1] of 2%, a growth inhibition [2] of 8% and a growth inhibition (at 50.0 µM) of 16.6%.
With `CCCCCCN(CCCCCC)CCCCCCCCCCCO` the growth inhibition [1] was 16% and the growth inhibition [2] was 99% (active).
In the case of `Cc1cc(C)c([I+]c2c(C)cc(C)cc2C)c(C)c1`, the growth inhibition [1] is reported as 52%, the growth inhibition [2] is reported as 98% (active) and the growth inhibition (at 50.0 µM) is reported as 60%.
`C/C(=N/NC(N)=S)c1ccc(C)cc1` showed a growth inhibition [1] of -13%, a growth inhibition [2] of -8% and a growth inhibition (at 50.0 µM) of 45%.
In the case of `CC(/C=N/NC(N)=S)Cc1ccc(C(C)C)cc1` (configuration not stated), the growth inhibition [1] is reported as 99% (active) and the growth inhibition [2] is reported as 97% (active).
For `CCC1C[N+]2=C(c3cc(OC)c(OC)cc3CC2)c2c1cc1n2CCc2cc(OC)c(OC)cc2-1` (configuration not stated), the growth inhibition [1] was 99% (active), the growth inhibition [2] was 99% (active) and the growth inhibition (at 50.0 µM) was 93.5% (active).
In the case of `Cc1ccc2cccc(OC(=O)Nc3cccc(C(F)(F)F)c3)c2n1`, the growth inhibition [1] is reported as 42%, the growth inhibition [2] is reported as 98% (active) and the growth inhibition (at 50.0 µM) is reported as 90.9% (active).
Work on `Cc1ccccc1N=C(N)Nc1ccccc1C` (tested in a mixture with another compound) yielded a growth inhibition [1] of 3%, a growth inhibition [2] of 11% and a growth inhibition (at 50.0 µM) of 11.5%.
With `CC(C)c1ccc(C(=O)OC2CCCC2)cc1` the growth inhibition [1] was 4%, the growth inhibition [2] was 99% (active) and the growth inhibition (at 50.0 µM) was 53%.
In the case of `CCCc1cc(=O)oc2c3c(c4c(c12)OC(C)(C)CC4)OC(C)[C@H](C)[C@@H]3O` (some centres not stated), the growth inhibition [1] is reported as 12%, the growth inhibition [2] is reported as 90% (active) and the growth inhibition (at 50.0 µM) is reported as 80.1% (active).
For `[Cl-].[Rh+3].c1ccc(-c2ccnc3c2ccc2c(-c4ccccc4)ccnc23)cc1.c1ccc(-c2ccnc3c2ccc2c(-c4ccccc4)ccnc23)cc1.c1ccc(-c2ccnc3c2ccc2c(-c4ccccc4)ccnc23)cc1`, the growth inhibition [1] was -7%, the growth inhibition [2] was 38% and the growth inhibition (at 50.0 µM) was 90.8% (active).
In the case of `COc1ccc2c(c1)c(CC(=O)O)c(C)n2C(=O)c1ccc(Cl)cc1`, the growth inhibition [1] is reported as 1%, the growth inhibition [2] is reported as 30% and the growth inhibition (at 50.0 µM) is reported as 51.1%.
With `COc1cccc2c1C(=O)c1c(O)c3c(c(O)c1C2=O)C[C@@](O)(C(=O)CO)C[C@@H]3OC1CC(OC(C)=O)C(OC(C)=O)C(C)O1` (some centres not stated) the growth inhibition [1] was 42%, the growth inhibition [2] was 99% (active) and the growth inhibition (at 50.0 µM) was 88.9% (active).
For `CC(=O)/C=C/C1=C(C)CCCC1(C)C`, the growth inhibition (at 50.0 µM) was -20.9% and 0.5%.
With `O=c1c([N+](=O)[O-])c[nH]c2cc(Cl)ccc12` the growth inhibition (at 50.0 µM) was -6% and 11.6%.
